Results reported in PubChem BioAssay (NCI).
This is part of a sample that, as a whole, favours compounds with a hit. Of some 79,000 tested, about 15% had one in any assay. Cut-off read from the data, not from the text of the source: active = growth inhibition above about 70%; inactive = the rest.

How the values were obtained:
[1] = NCI Yeast Anticancer Drug Screen. Data for the rad52 strain (AID 147);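 note: 0% = growth of vehicle-treated control cultures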; details: S. cerevisiae rad52 mutant growth inhibition, hits give high values
Summary of the method: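 Read-out: growth inhibition versus vehicle-treated controls. Cells were a DNA repair-deficient yeast strain treated with compounds.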

[2] = NCI Yeast Anticancer Drug Screen. Data for the wt1 strain (AID 149);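 note: 0% = growth of vehicle-treated wt1 cultures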; details: S. cerevisiae wt1 strain (SPY 50644) growth inhibition, hits give high values
Summary of the method: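 Yeast wt1 strain exposed to compounds; growth inhibition measured relative to vehicle-treated controls.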

[3] = NCI Yeast Anticancer Drug Screen. Data for the rad50EPP+ strain (AID 151);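 note: 0% = growth of vehicle-treated control cultures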; details: S. cerevisiae rad50 mutant strain, hits give high values
Summary of the method: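 Growth inhibition read against vehicle controls in rad50EPP+ yeast, a strain altered in DNA damage repair, after compound exposure.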

[4] = NCI Yeast Anticancer Drug Screen. Data for the mgt1 strain (AID 153); details: S. cerevisiae mgt1 mutant growth inhibition, hits give high values
Summary of the method: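 mgt1 yeast grown with test compound; read-out is growth inhibition versus vehicle-treated cultures.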

[5] = NCI Yeast Anticancer Drug Screen. Data for the rad50 strain (AID 155);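 note: 0% = growth of vehicle-only cultures of the same strain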; details: S. cerevisiae rad50 strain growth inhibition, hits give high values
Summary of the method: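 Yeast carrying a defined DNA repair defect were exposed to test compounds, and growth was compared with vehicle-treated controls to give percent inhibition.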

[6] = NCI Yeast Anticancer Drug Screen. Data for the rad14 strain (AID 159);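 note: 0% = growth of vehicle-treated control cultures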; details: S. cerevisiae rad14 strain growth inhibition, hits give high values
Summary of the method: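 Yeast cells carrying a defined DNA-repair defect were exposed to compounds, and growth inhibition was calculated relative to vehicle-treated control cultures.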

[7] = NCI Yeast Anticancer Drug Screen. Data for the CLN2oe strain (AID 163);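 note: 0% = growth of vehicle-only control cultures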; details: S. cerevisiae CLN2oe strain, hits give high values
Summary of the method: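 Read-out: yeast growth inhibition, expressed relative to vehicle-only controls. The strain bears an engineered cell-cycle alteration.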

[8] = NCI Yeast Anticancer Drug Screen. Data for the cln2 rad14 strain (AID 165);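 note: 0% = growth equal to vehicle treated cultures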; details: S. cerevisiae cln2 rad14 strain, hits give high values
Summary of the method: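 cln2 rad14 yeast strain; compound exposure; growth inhibition read vs vehicle controls.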

[9] = NCI Yeast Anticancer Drug Screen. Data for the bub3 strain (AID 167); details: S. cerevisiae bub3 mutant strain, hits give high values
Summary of the method: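 Compounds were applied to a genetically altered yeast strain carrying a cell-cycle control defect. Growth inhibition was scored against vehicle-treated controls.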

[10] = NCI Yeast Anticancer Drug Screen. Data for the wt2 strain (AID 169);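 note: 0% = growth of vehicle-treated yeast cultures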; details: S. cerevisiae wt2 strain growth inhibition, hits give high values
Summary of the method: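 Read-out: growth inhibition versus vehicle-treated control cultures after compound exposure of the yeast strain.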

[11] = NCI Yeast Anticancer Drug Screen. Data for the mlh1 strain (AID 171);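 note: 0% = growth of vehicle-treated control cultures of the same strain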; details: S. cerevisiae mlh1 strain growth inhibition, hits give high values
Summary of the method: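 Read-out: growth inhibition versus vehicle controls. Strain: engineered yeast with a defined DNA repair or cell cycle defect, compound-treated.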

[12] = NCI Yeast Anticancer Drug Screen. Data for the sgs1 strain (AID 173);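 note: 0% = growth of vehicle-only control cultures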; details: S. cerevisiae sgs1 mutant, hits give high values
Summary of the method: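 Read-out: yeast growth inhibition relative to vehicle controls, following compound exposure of a strain with a defined DNA repair/cell cycle alteration.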

[13] = NCI Yeast Anticancer Drug Screen. Data for the mlh1 rad18 strain (AID 175); details: S. cerevisiae mlh1 rad18 strain growth inhibition, hits give high values
Summary of the method: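 Yeast w/ defined DNA-repair lesions; compound exposure; growth vs vehicle controls → % inhibition.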

[14] = NCI Yeast Anticancer Drug Screen. Data for the rad18 strain (AID 177); details: S. cerevisiae rad18 mutant growth inhibition, hits give high values
Summary of the method: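 Readout: growth inhibition vs vehicle controls. Cells: genetically altered yeast strain, DNA repair defect.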

[15] = at 5.0 µM (retest, dose inferred, filed as 0.5)
[16] = at 50.0 µM (retest, dose inferred, filed as 5.0)

Measured: growth inhibition

O=C(O)c1ccccc1C(=O)OC1CCc2ccccc2C1 (configuration not stated)
inactive: [1]; at 1.2 µM -3% | [1]; at 3.7 µM -2% | [1]; at 11.0 µM 0% | [1]; at 33.0 µM 18% | [1]; at 100.0 µM 46% | [2]; at 1.2 µM -5% | [2]; at 3.7 µM -7% | [2]; at 11.0 µM -80% | [2]; at 33.0 µM -1% | [2]; at 100.0 µM 27% | [3]; at 1.2 µM 0% | [3]; at 3.7 µM -4% | [3]; at 11.0 µM -1% | [3]; at 33.0 µM -8% | [3]; at 100.0 µM -12% | [4]; at 1.2 µM -4% | [4]; at 3.7 µM -6% | [4]; at 11.0 µM -10% | [4]; at 33.0 µM -1% | [4]; at 100.0 µM 5% | [5]; at 1.2 µM -1% | [5]; at 3.7 µM 0% | [5]; [15] -12% | [5]; at 11.0 µM 1% | [5]; at 33.0 µM 14% | [5]; [16] 17% | [5]; at 50.0 µM 26.4% | [5]; at 100.0 µM 39% | [6]; at 1.2 µM -5% | [6]; at 3.7 µM -7% | [6]; at 11.0 µM -7% | [6]; at 33.0 µM 11% | [6]; at 100.0 µM 52% | [7]; at 1.2 µM -10% | [7]; at 3.7 µM -14% | [7]; at 11.0 µM -11% | [7]; at 33.0 µM 39% | [7]; at 100.0 µM 62% | [8]; [15] -74% | [8]; [16] -12% | [8]; at 50.0 µM 58% | [9]; at 1.2 µM -9% | [9]; at 3.7 µM -10% | [9]; [15] -1% | [9]; at 11.0 µM -9% | [9]; at 33.0 µM 17% | [9]; [16] 33% | [9]; at 50.0 µM 55.8% | [9]; at 100.0 µM 53% | [10]; at 1.2 µM -4% | [10]; at 3.7 µM -6% | [10]; at 11.0 µM -9% | [10]; at 33.0 µM -2% | [10]; at 100.0 µM 25% | [11]; at 1.2 µM -5% | [11]; at 3.7 µM -9% | [11]; at 11.0 µM -6% | [11]; at 33.0 µM 14% | [11]; at 100.0 µM 42% | [12]; at 1.2 µM -4% | [12]; at 3.7 µM -4% | [12]; at 11.0 µM -3% | [12]; at 33.0 µM 14% | [12]; at 100.0 µM 45% | [13]; [15] -4% | [13]; [16] 33% | [13]; at 50.0 µM 22.7% | [14]; at 1.2 µM -2% | [14]; at 3.7 µM -1% | [14]; at 11.0 µM -1% | [14]; at 33.0 µM 6% | [14]; at 100.0 µM 31%
